This passage reports inhibition results from PubChem BioAssay AID1347056 (Sanford-Burnham Center for Chemical Genomics, 2019).

SMILES strings stand for the structures. Out of some 360,000 compounds screened, about 3,600 (1%) were called active. The sample as a whole holds a higher share of actives than the screen did. Unmarked numbers belong to inactive results.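 Rule for the calls: active = compounds whose plate-normalised and pattern-corrected inhibition of the luciferase reporter signal at the single screening dose is 50% or more; inactive = the rest.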

The nature of the experiment: TROY pathway blockers in reporter cells – Q293 LMP1-TROYcd cells, NF-kB luciferase, uHTS, primary screen (AID 1347056). The conditions noted are these: 4 h, at 10 µM, active compounds read high.
The inhibition is the relative decrease from the control value, in per cent. As to `COc1ccc(C(CNC(=O)c2ccc(OCc3cscn3)cc2)N2CCCC2)cc1` (stereo unspecified), the inhibition was 0.55%.

Turning to `O=C(COC(=O)c1ccccc1)c1ccc2c(c1)OCCO2`, the inhibition was 80.8% (active).

For `CC(NC(=O)c1ccc(S(=O)(=O)Nc2ccccc2)cc1)c1ccc(S(N)(=O)=O)cc1` (stereo unspecified), the inhibition is 2.55%.

As for `CC(=O)Nc1ccc(S(=O)(=O)NC2Cc3ccccc3C2)cc1`, the inhibition is -3.14%.

Consider `COc1nc(NC2CCCCC2)nc(N2CCCCCC2)n1`, for which the inhibition was 51.7% (active).

As for `Cc1ccc2nc(-c3ccc(NC(=O)c4cccnc4)cc3)oc2c1`, the inhibition was 50.8% (active).

On to `O=C(O)c1cc(S(=O)(=O)N2CCCCCC2)c(Cl)cc1Cl`, for which the inhibition was 0.33%.

`CCn1c(CC(=O)Nc2ccccc2C)nnc1SCC(=O)NC1=NCCS1`: the inhibition was 11%.

`CCOc1cc(/C=C(/C#N)c2ccc(Cl)cc2)cc(Cl)c1OCC(=O)O`: the inhibition was 70.8% (active).

With `COc1ccc(-n2nnnc2SCC(=O)NCc2cccs2)cc1`, the inhibition is -11.6%.

Regarding `Cc1cccc(N2CCN(C(c3ccccc3)c3nnnn3CC3CCCO3)CC2)c1C` (stereo unspecified), the inhibition is -7.74%.

Regarding `COC(=O)CCNc1ccc2c(c1)OCCO2`, the inhibition was 78.2% (active).

As to `N#Cc1c(NC(=O)CCCl)sc2c1CCCCC2`, the inhibition is -37%.

Regarding `O=C(CSc1nc2[nH]ncc2c(=O)[nH]1)Nc1ccc(F)cc1`, the inhibition is -9.77%.

For `Cc1ccccc1N1CCN(Cc2nc(Cc3ccccc3F)no2)CC1`, the inhibition is -8.4%.

As to `CCN1CCN(c2ccc(S(=O)(=O)N3CCCCC3)cc2NC(=O)Cc2c(Cl)cccc2Cl)CC1`, the inhibition was 4.53%.

For `Nc1nc(NCc2ccccc2)n(-c2ccccc2)n1`, the inhibition is 11.4%.

`C/C(=N\NS(=O)(=O)c1ccc(Cl)cc1)c1ccc(NC(=O)c2ccco2)cc1`: the inhibition is -42.5%.

Consider `C=CCn1c(C)cc(C2=NNC(=NCC)SC2)c1C`, for which the inhibition is 88% (active).

In the case of `CCc1ccccc1OCC(=O)Nc1ccc(C)c(S(=O)(=O)N2CCCCCC2)c1`, the inhibition is 3.2%.

In the case of `CC(Nc1nc(C(F)(F)F)nc2ccccc12)c1cccs1` (stereo unspecified), the inhibition is 60.8% (active).

As for `O=C1Cc2ccccc2Sc2ccc(Cl)cc21`, the inhibition is -41.4%.

As for `COc1ccc(/C(N)=N/OC(=O)Cc2ccccc2)cc1`, the inhibition is -56.1%.

With `COc1ccc(Br)cc1CN1CCN(C(=O)c2cccc(OC)c2OC)CC1`, the inhibition is -1.16%.

Consider `O=C(Nc1nnc(COc2ccccc2)s1)Nc1ccccc1F`, for which the inhibition was -7.72%.

For `Cc1ccc(CCN2CC(C(=O)O)CC2=O)cc1` (stereo unspecified), the inhibition was -21.4%.

Take `O=S(=O)(Cc1cc(Sc2ccccc2)nc(-c2ccccc2)n1)c1ccccc1`: the inhibition was -3.96%.

Turning to `CC1(C)N=C(N)NC(Nc2ccc(Cl)cc2)=N1`, the inhibition was -5.09%.

For the compound `O=C(COC(=O)c1cccnc1Cl)NC(=O)NC1CCCCC1`, the inhibition was -1.94%.

With `c1ccc(-c2cc3c(NCC4COc5ccccc5O4)ncnc3s2)cc1` (stereo unspecified), the inhibition is 59.3% (active).

Turning to `COc1cccc(N2CCN(C(=O)C3CCCN(S(=O)(=O)c4cnc[nH]4)C3)CC2)c1` (stereo unspecified), the inhibition was -3.43%.

As for `CN(CCc1ccccn1)C(=O)c1ccc(OC2CCN(Cc3ccccn3)CC2)cc1`, the inhibition was 50.2% (active).

For the compound `CCOc1ccc(NC(=O)CCS(=O)(=O)c2ccc3c(c2)CCCN3C(=O)CC)cc1`, the inhibition is 21.6%.

Take `Cc1cccc(CN2CCC(CNC(=O)Nc3ccc(F)c(Cl)c3)CC2)c1`: the inhibition is 12.4%.

For the compound `CCOC(=O)c1c(C)[nH]c2c1-c1ccccc1C(=O)C2=O`, the inhibition was 63.1% (active).

`CC(=O)c1c(C)[nH]c(C(=O)OCC(=O)Nc2sc3c(c2C#N)CCCC3)c1C`: the inhibition was 52.3% (active).

As for `O=C(NCc1ccc(F)cc1)c1cc(C2CCCCN2C(=O)c2cccs2)on1` (stereo unspecified), the inhibition was -13.9%.

On to `OCCNCCOc1ccc(Cl)c(Cl)c1`, for which the inhibition was 10.3%.

For the compound `CCN1CCN(C(=O)CCN2C(=O)c3ccccc3C2=O)CC1`, the inhibition was 13.8%.

On to `C=CCC(NCc1ccco1)c1ccc(OC)cc1` (stereo unspecified), for which the inhibition was 14.2%.

Consider `COC(=O)C1=C(C(=O)OC)[C@@H]2N(C)c3ccccc3[C@@]23C[C@@H](C(=O)OC)N(C(=O)c2ccco2)C3=N1`, for which the inhibition was 7.75%.

For `Cc1nc2ccccc2c(=O)n1NC(=O)c1ccc(Cl)c([N+](=O)[O-])c1`, the inhibition is 73.3% (active).

In the case of `Cc1ccc(C2=NN(C(=O)CSc3nc(N)cc(N)n3)C(c3ccco3)C2)cc1` (stereo unspecified), the inhibition was -20.4%.

For the compound `CC(C)c1ccc(NS(=O)(=O)c2cn(C)c(=O)n(C)c2=O)cc1`, the inhibition is -2.58%.

For `CC(=O)Nc1cccc(C(=O)OCC(=O)NCc2cc(C)c(O)c(C)c2)c1`, the inhibition is -29%.

Regarding `CN1C(=O)/C(=C/C=C2\SCCN2C)OC1=S`, the inhibition is -2.27%.

In the case of `Cc1ccccc1OCC(=O)Nc1nc(C)c(C(=O)N(C)C)s1`, the inhibition is -13.4%.

With `Cc1nc(Nc2ccccc2F)c2nnn(Cc3ccccc3Cl)c2n1`, the inhibition is -1.4%.

For the compound `COc1ccc(OC)c(CCNC(=O)CCn2ccc3cc(S(=O)(=O)N4CCCC4)ccc32)c1`, the inhibition was -2.42%.

For the compound `Cc1nnc(SCCCCSc2nnc(C)c(=O)[nH]2)[nH]c1=O`, the inhibition was -7.01%.

On to `Cc1nnc(OCC(=O)NCCC2=CCCCC2)c2ccccc12`, for which the inhibition is -8.28%.

For the compound `CSc1nnc(NC(=O)c2nc(S(=O)(=O)Cc3ccc(C)cc3)ncc2Cl)s1`, the inhibition is -5.7%.

In the case of `COc1cc(NC(=O)COc2ccccc2Cl)ccc1NC(=O)C(C)C`, the inhibition is -6.06%.

For the compound `COc1cccc(-c2nn(-c3ccccc3)cc2/C=C(\C#N)C(=O)NCCCn2ccnc2)c1`, the inhibition is -24.5%.

With `CSc1ncccc1C(=O)Nc1nc2ccc(F)cc2s1`, the inhibition is 54.6% (active).

As for `N/C(=N\OC(=O)c1ccc([N+](=O)[O-])cc1)c1ccccn1`, the inhibition was -41.5%.
